Only some compounds are listed: those with a hit (about 9% of all), similar ones and a draw of the others.
HTT ATP protect: qHTS Multiplex Assay to Identify Dual Action Probes in a Cell Model of Huntington: Cytoprotection (ATP); PC12 HTT-Q103 induced, cytoprotection, ATP luminescence, 40 h; AID 1471, 2008; hit rate 0.14% among 230,000; Potency, µM (series often up to 56.4 µM), actives largely listed as activators; also: nearly all actives have a fitted effect of over 45% in size
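Cells were plated at 1500 per well in phenol red-free DMEM with 5% equine and 5% calf serum. Tebufenozide (100 nM final) and compounds were added, then ATPlite reagent, and luminescence was read.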
LMNA splice mod: qHTS Assay for Modulators of Lamin A Splicing | Potency, µM (top dose mostly 46.1 µM), hits mostly inhibitors | AID 1487, 2009 | HeLa LMNA splicing GFP/RFP minigene ratio, 48 h | hit rate 0.01% among 200,000; active = well fitted inhibition curve with a large enough effect in the signal ratio, with a control signal flat, not every such curve was filed as active; inconclusive = small, poorly fitted or top-dose-only effect, or effect the other way, or a change in a side signal; the % refers to the signal ratio
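S3 HeLa cells stably expressing lamin A-EGFP splicing minigene plus DsRed2, 600 cells/well, 48 h compound exposure at 37C. Laser-scanning cytometry; analysed as GFP (500-530 nm)/RFP (575-640 nm) total intensity ratio; 0.5% DMSO vehicle.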
HttQ103 aggreg: qHTS Multiplex Assay to Identify Dual Action Probes in a Cell Model of Huntington: Aggregate Formation (GFP); Potency, µM (doses to about 46.1 µM), hits mostly inhibitors; PC12 HttQ103-GFP aggregates, Acumen cytometry, 40 h; hit rate 1.1% among 220,000; also: nearly all actives have a fitted effect of over 60% in size
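Huntingtin Q103 exon 1–GFP aggregates in induced PC12 cells (100 nM tebufenozide) were quantified by cytometry from lysates, with compounds dosed in titration.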
HPGD block: qHTS Assay for Inhibitors of HPGD (15-Hydroxyprostaglandin Dehydrogenase) | purified HPGD, NADH fluorescence kinetic, PGE2 substrate | Potency, µM, hits mostly inhibitors | hit rate 4.3% among 150,000 | AID 894, 2007; active = well fitted inhibition curve with a large enough effect, not every such curve was filed as active; inconclusive = small, poorly fitted or top-dose-only effect, or another doubt; inactive = no such curve, though single readings can be large or run the other way
Target sequence (P15428 whole entry, looked up): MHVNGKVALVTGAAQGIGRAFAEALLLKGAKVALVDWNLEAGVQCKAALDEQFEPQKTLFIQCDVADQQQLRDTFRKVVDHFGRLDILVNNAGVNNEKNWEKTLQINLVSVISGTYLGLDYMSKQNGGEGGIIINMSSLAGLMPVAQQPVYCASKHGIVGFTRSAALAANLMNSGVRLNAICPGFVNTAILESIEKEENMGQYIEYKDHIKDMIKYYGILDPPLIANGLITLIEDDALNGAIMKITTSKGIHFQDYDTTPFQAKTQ
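NADH formation kinetics: reaction with 30 uM PGE2 and 1 mM NAD+ (final), 20 nM enzyme, Tris-HCl pH 8 with Tween 20, after 15 min compound preincubation at room temperature. Fluorescence change, last versus first of five reads.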
ALDH1A1 inh: qHTS Assay for Inhibitors of Aldehyde Dehydrogenase 1 (ALDH1A1); hit rate 7.3% among 220,000; AID 1030, 2008; Aldehyde dehydrogenase 1A1 (Homo sapiens), P00352; Purified ALDH1A1, NADH fluorescence, propionaldehyde substrate; Potency, µM (titrated, usually from 75.3 µM), hits mostly inhibitors; active = well fitted inhibition curve with a large enough effect, not every such curve was filed as active; inconclusive = small, poorly fitted or top-dose-only effect, or another doubt; inactive = no such curve, though single readings can be large or run the other way
Target sequence (P00352 whole entry, looked up): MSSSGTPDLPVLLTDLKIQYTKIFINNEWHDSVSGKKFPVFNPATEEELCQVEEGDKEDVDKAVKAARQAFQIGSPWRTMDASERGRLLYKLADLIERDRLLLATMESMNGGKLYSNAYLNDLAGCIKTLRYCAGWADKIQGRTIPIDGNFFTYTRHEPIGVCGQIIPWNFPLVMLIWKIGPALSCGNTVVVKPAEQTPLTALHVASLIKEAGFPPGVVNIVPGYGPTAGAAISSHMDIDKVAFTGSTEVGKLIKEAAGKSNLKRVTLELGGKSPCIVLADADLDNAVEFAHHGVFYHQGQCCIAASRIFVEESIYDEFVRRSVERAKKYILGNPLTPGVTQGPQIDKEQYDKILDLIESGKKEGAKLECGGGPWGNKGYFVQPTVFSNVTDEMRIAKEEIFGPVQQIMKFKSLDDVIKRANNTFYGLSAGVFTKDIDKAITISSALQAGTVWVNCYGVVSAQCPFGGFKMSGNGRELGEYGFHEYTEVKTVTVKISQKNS
Luc counter: Counterscreen for Luciferase (Kinase-Glo TM) Inhibition | AID 1379, 2008 | Luciferin 4-monooxygenase (Photuris pensylvanica), Q27757 | Kinase-Glo luciferase, ATP luminescence, 8 min | hit rate 0.28% among 200,000 | Potency, µM (series often up to 38.3 µM), usual class: inhibitors; also: nearly all actives have a fitted effect of over 60% in size
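Inhibition of Kinase-Glo luciferase light generation was assessed at 10 uM ATP in pH 7.2 imidazole buffer, with luminescence measured after eight minutes at ambient temperature.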
HPGD inh conf: Confirmation qHTS Assay for Inhibitors of HPGD (15-Hydroxyprostaglandin Dehydrogenase); shares compounds with HPGD block; recombinant HPGD, NADH fluorescence, PGE2 substrate; Potency, µM (series often up to 57.1 µM), actives largely listed as inhibitors; hit rate 90% among 90; AID 2429, 2010; calls by dose curve
Numbers stand for hits; 0 = inactive; ? = inconclusive; - = no result shown; [ ] = dose if it differs, or a comment. Unless noted, calls follow the shape of the dose curve; as a rule, active = well fitted curve in the direction sought with a large enough effect; inconclusive = small, poorly fitted or top-dose-only effect, or another doubt; inactive = no such curve, though single readings can be large; an effect the other way counts as inactive or inconclusive.

SMILES	HTT ATP protect	LMNA splice mod	HttQ103 aggreg	HPGD block	ALDH1A1 inh	Luc counter	HPGD inh conf
Cc1noc(C)c1C(=O)NCc1ccccc1	0	0	0	0	0	0	-
CC1=NOC(=O)/C1=C\c1ccc(-c2cc(Cl)ccc2Cl)o1	0[10 µM]	0	0	1.41µM	3.55µM	0	0.447µM
Cc1ccccc1CSc1nc2ccccc2c(=O)[nH]1	0[10 µM]	0	0	1.58µM	0	0	1µM
O=C(CCc1ccc(Oc2cc([N+](=O)[O-])cc([N+](=O)[O-])c2)cc1)N1CCCCC1	0[10 µM]	?	?	0.0447µM	4.47µM	0	0.224µM
COc1ccccc1/C=C/C=N/n1c(-c2ccc(C)cc2)n[nH]c1=S	0[10 µM]	?	0	1.41µM	31.6µM	0	1.58µM
O=C(c1ccc2c(c1)N(Cc1ccccc1Cl)C(=O)c1ccccc1S2)N1CCCC1	-	0	-	-	-	-	-
Cc1cccc(C)c1NC(=O)C1c2cccc[n+]2CC(=O)N1Cc1cccs1 (configuration not stated)	0	0[9.22 µM]	0	-	0	0	-
Cc1cc(SCC(=O)O)nc2ccccc12	0[10 µM]	0	0[9.22 µM]	-	0	0	-
O=C(NCCc1ccccn1)c1cccc(S(=O)(=O)N2CCc3ccccc32)c1	0	-	0	-	20µM	0	-
Cc1ccc(C(=O)NC(C)CCc2ccccc2)cc1[N+](=O)[O-] (configuration not stated)	0	0	0	0	?	0	-
COc1cccc(/C=N/NC(=O)C(C)n2nc(C)c([N+](=O)[O-])c2C)c1O (configuration not stated)	0[10 µM]	?	16µM	0	0	0	-
CNS(=O)(=O)c1ccc2nc(NC(=O)/C=C/c3ccco3)sc2c1	0	?	0	-	?	0	-
O=C(c1ccco1)N1CCc2ccccc21	0	0	0	-	0	0	-
COc1cc(CNc2ccc(NC(C)=O)cc2)ccc1OCc1ccccc1C	?	-	0	-	?	0	-
O=S(=O)(Nc1cc(Sc2cccc3cccnc23)c(O)c2ccccc12)c1ccccc1	-	?	?	1.12µM	?	0	0.631µM
O=C(CCc1ccc(Oc2cc([N+](=O)[O-])cc([N+](=O)[O-])c2)cc1)Nc1cccc(Cl)c1	0[10 µM]	?	0	0	?	0	0
CC(C)OCCCNC(=O)c1sc(=S)n(C)c1N	0[0.074 µM]	0	0	28µM	0	0	-
O=C(/C=C/c1ccccc1)NC(NC(=S)Nc1cc(Cl)ccc1Cl)C(Cl)(Cl)Cl (configuration not stated)	0	0[0.0737 µM]	2.82µM	0	22.4µM	0	-
Cc1ccc(CNC(=O)c2ccc(Cl)cc2[N+](=O)[O-])cc1	0	0	0	0.199µM	0	0	2µM
Cc1ccc(C)c(NC(=S)NNC(=O)c2sccc2C)c1	0	0	0	0	0	0	-
COc1ccc(C(=O)c2ccccc2O)c(O)c1	0	?	0	0.501µM	0	0	1µM
COc1ccc(C(C)=O)cc1CSc1nnnn1-c1ccc(O)cc1	0[10 µM]	-	0[9.22 µM]	-	-	-	-
CCC1CCCCN1C(=O)c1nn2cccnc2c1Cl (configuration not stated)	0[1.9 µM]	0	0	0	0	0	0
O=C(c1ccc2c(c1)OCO2)N1CCCCC1	0	-	-	0.1µM	0	0	0.0631µM
Cc1c(Br)c([N+](=O)[O-])nn1CCCC(=O)Nc1sc2c(c1C#N)CCC2	0[10 µM]	?	0	13µM	10µM	0	-
SMILES	HTT ATP protect	LMNA splice mod	HttQ103 aggreg	HPGD block	ALDH1A1 inh	Luc counter	HPGD inh conf
Cc1ccc(CN(c2ccc(C(=O)N3CCc4ccccc4C3)cc2)S(C)(=O)=O)cc1	0	?	0	?	0	0	11.2µM
Cc1[nH]n(-c2ccc(Cl)cc2)c(=O)c1C(=O)c1ccccc1	0[10 µM]	0	0[9.22 µM]	-	0	0	-
O=C(c1ccc2c(c1)OCCO2)N1CCCCC1	0[1.9 µM]	0	0	0.126µM	0	0	0.224µM
CC1CCCC(C)N1C(=O)c1cc2ncc(CCCl)cn2n1 (configuration not stated)	-	?	0	1µM	?	0	0.794µM
Cc1ccc(-c2n[nH]c(=S)n2/N=C/C=C\c2ccccc2[N+](=O)[O-])cc1	0	0	0	0.891µM	0	0	0.501µM
O=c1c2ccccc2sn1-c1ccccc1	0	0	0	0.562µM	4.47µM	0	0.447µM
CN(C)/C=C/C(=O)c1ccc(S(=O)c2ccccc2)cc1 (configuration not stated)	0	-	0	-	?	0	-
Cn1cccc1/C=N/N1CCN(Cc2ccccc2Cl)CC1	0[10 µM]	-	0[9.22 µM]	-	-	-	-
CN1C(=O)C(Cc2c[nH]c3ccccc23)NC1=S (configuration not stated)	0	-	-	0	0	0	-
O=c1cc(CO)oc(C(Nc2ccccn2)c2ccsc2)c1O (configuration not stated)	0[0.074 µM]	0	0	?	?	0	-
Cc1nc(N2CCN(C)CC2)[nH]c(=O)c1Cc1cccc2ccccc12	0[0.074 µM]	0	0[9.22 µM]	0	?	0	-
COc1ccc(CNS(=O)(=O)NCc2ccc(C)cc2)cc1OC	0	?	0	-	0	0	-
O=C(c1ccc2c(c1)OCO2)N1CCc2ccccc2C1	0[0.074 µM]	0	0[9.22 µM]	0.447µM	?	0	0.708µM
S=C(c1ccc2c(c1)OCO2)N1CCCCC1	0	0	0	0	0	0	-
O=S(=O)(NCCc1ccccc1)c1cccc2cccnc12	0	0	0	-	0	0	-
Cc1ccc(NC(=S)N/N=C/c2ccc([N+](=O)[O-])s2)cc1	-	?	0	?	11µM	0	-
COc1ccc(-c2ccc(-c3noc(-c4cccs4)n3)c(OC)n2)cc1	0[0.074 µM]	0	0	?	?	0	-
Cc1nc(-n2nc(C)c(Cc3ccccc3Cl)c2C)sc1C(=O)N1CCC(C)CC1	-	0	-	-	-	-	-
O=C(CCCCCn1nnc2ccccc2c1=O)N[C@H](C(=O)O)c1ccccc1	0[10 µM]	-	0[9.22 µM]	-	-	-	-
CN1CCN(c2ncnc3ccc(-c4ccccc4Cl)cc23)CC1	0	?	-	-	?	-	-
Cc1cc(C)cc(NC(=O)C(=S)NCc2ccccc2)c1	0	-	0	-	0	0	-
O=C(Oc1coc(CSc2ncccn2)cc1=O)c1ccco1	0	0[9.22 µM]	0	-	0	0	-
COCCNC(=O)CN(C(=O)CCC(=O)Nc1ccccn1)c1ccc(F)cc1	0	0	0	0	0	0	-
COc1cc(C(=O)Nc2ccc(S(=O)(=O)NC(C)(C)C)cc2)cc(OC)c1OC	0	0	0	0	0	0	-
O=C(C1CCC(Cn2c(=S)[nH]c3ccccc3c2=O)CC1)N1CCOCC1 (configuration not stated)	0	?	0	1.58µM	0	0	2.51µM
Cc1cc2cc3c(cc2nc1SCc1ccccn1)OCCO3	0[10 µM]	0	0	0	0	0	-

From PubChem BioAssay
